Data from PubChem BioAssay (NCI).
Where “and” joins values, the source holds several entries; their conditions need not be identical. Identical values can stand only once. About 83,000 compounds went through this panel and 20% of them were active in at least one assay; those are over-represented in the sample as a whole.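 A percent growth of 40 corresponds to 60% growth inhibition; 0 means no net growth; -100 means all cells died. Active threshold: below 10.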 Calls of active or inactive are those of the source.

Key:
Test in all cases: NCI-60 one-dose screen, 48 h (100 = growth as untreated, 0 = no growth, -100 = all killed)
HCT-15 colon = settings: 10 µM
HT29 colon = settings: 10 µM
SNB-75 CNS = settings: 10 µM
SNB-19 CNS = settings: 10 µM
PC-3 prostate = settings: 10 µM
UACC-62 melanoma = system: UACC-62 melanoma
LOX IMVI melanoma = settings: 10 µM unless noted
SK-MEL-28 melanoma = settings: 10 µM
SK-MEL-2 melanoma = settings: 10 µM
UO-31 renal = settings: 10 µM
TK-10 renal = system: TK-10 renal
ACHN renal = settings: 10 µM
CAKI-1 renal = settings: 10 µM
A498 renal = settings: 10 µM
CCRF-CEM leukemia = settings: 10 µM
MOLT-4 leukemia = settings: 10 µM
SK-MEL-5 melanoma = settings: 10 µM unless noted
SN12C renal = settings: 10 µM
EKVX NSCLC = settings: 10 µM

Measured: growth

CSC1SCC2C(=O)N(C)C(C(C)C)C(=O)OCC(NC(=O)c3cnc4ccccc4n3)C(=O)NC(C)C(=O)N(C)C1C(=O)N(C)C(C(C)C)C(=O)OCC(NC(=O)c1cnc3ccccc3n1)C(=O)NC(C)C(=O)N2C (configuration not stated)
active: HCT-15 colon 4.08% | HT29 colon 2.66% | SNB-75 CNS -80.2% | SNB-19 CNS -13.3% | PC-3 prostate -12.7% | UACC-62 melanoma; 10 µM -77% | LOX IMVI melanoma 3.98% | SK-MEL-28 melanoma -13.9% | SK-MEL-2 melanoma -28.3% | ACHN renal 2.44% | CAKI-1 renal -13% | A498 renal -76.6% | CCRF-CEM leukemia -25.7% | MOLT-4 leukemia -33.8%
inactive: UO-31 renal 13.4% | TK-10 renal; 10 µM 20.1%

CCCC1CCC(=C2C(=O)CCC2=O)O1 (configuration not stated)
81.8% (inactive) and -17.8% (active): SNB-75 CNS
inactive: HCT-15 colon 105% and 92% | HT29 colon 94.2% and 97.4% | SNB-19 CNS 99.7% and 98.9% | PC-3 prostate 95.1% and 103% | UACC-62 melanoma; 10 µM 86.8% and 93.7% | LOX IMVI melanoma 94.5% and 97.6% | SK-MEL-28 melanoma 103% | SK-MEL-2 melanoma 116% and 125% | UO-31 renal 84.8% and 96.3% | TK-10 renal; 10 µM 98.2% and 118% | ACHN renal 95.7% and 96.2% | CAKI-1 renal 93.9% and 90.5% | A498 renal 108% and 105% | CCRF-CEM leukemia 123% and 99.8% | MOLT-4 leukemia 134% and 120%

CC(C)C1=C(O)C2=C(C(=O)C1=O)C1(C)CCCC(C)(C)C1CC2O (configuration not stated)
18.6% (inactive) and -89% (active): TK-10 renal; 100 µM
active: UACC-62 melanoma; 100 µM -73.2% and -96.5%

O=C1C=CC(=CC=C2C=CN(CCCCCCCCCCCO)C=C2)C=C1
active: SK-MEL-5 melanoma -54.3%
inactive: HCT-15 colon 89.8% | HT29 colon 22.5% | SNB-75 CNS 53.4% | PC-3 prostate 17.5% | UACC-62 melanoma; 10 µM 29.6% | LOX IMVI melanoma 18.8% | SK-MEL-28 melanoma 37.6% | SK-MEL-2 melanoma 33.5% | SN12C renal 10.4% | TK-10 renal; 10 µM 58.8% | ACHN renal 90.9% | CAKI-1 renal 90.4% | A498 renal 95.1% | CCRF-CEM leukemia 29.5% | MOLT-4 leukemia 41.9%

CCC(C)(C)c1cc(O)c(C(C)(C)CC)cc1O
inactive: HCT-15 colon 43.8% | HT29 colon 28.5% | SNB-75 CNS 52.1% | SNB-19 CNS 21.8% | PC-3 prostate 32.3% | UACC-62 melanoma; 10 µM 35.4% | LOX IMVI melanoma 13% | SK-MEL-28 melanoma 43.5% | SK-MEL-2 melanoma 24.4% | TK-10 renal; 10 µM 63.2% | ACHN renal 43.4% | CAKI-1 renal 41.4% | A498 renal 50.1% | MOLT-4 leukemia 24.7%

CCO/C=C1\SC(=S)N(c2cccc(O)c2)C1=O
inactive: HCT-15 colon 104% | HT29 colon 98.5% | SNB-75 CNS 74.7% | SNB-19 CNS 96.3% | PC-3 prostate 98% | UACC-62 melanoma; 10 µM 103% | LOX IMVI melanoma 103% | SK-MEL-28 melanoma 102% | SK-MEL-2 melanoma 87.4% | SN12C renal 98.1% | UO-31 renal 79.5% | TK-10 renal; 10 µM 88.3% | ACHN renal 102% | CAKI-1 renal 98.9% | A498 renal 118% | MOLT-4 leukemia 96.7%

Cc1cc(O)c(C(C)C)cc1Cl
inactive: HCT-15 colon 106% | HT29 colon 103% | SNB-75 CNS 93.2% | SNB-19 CNS 103% | PC-3 prostate 101% | UACC-62 melanoma; 10 µM 103% | LOX IMVI melanoma 98.3% | SK-MEL-28 melanoma 105% | SK-MEL-2 melanoma 117% | UO-31 renal 89.8% | TK-10 renal; 10 µM 97.6% | ACHN renal 106% | CAKI-1 renal 99.7% | A498 renal 118% | CCRF-CEM leukemia 104% | MOLT-4 leukemia 99%

CCCCCC(C)c1ccc(O)c(C)c1 (configuration not stated)
inactive: HCT-15 colon 103% | HT29 colon 103% | SNB-75 CNS 92.1% | PC-3 prostate 103% | LOX IMVI melanoma 98% | SK-MEL-28 melanoma 111% | SK-MEL-2 melanoma 104% | UO-31 renal 83.5% | TK-10 renal; 10 µM 107% | ACHN renal 101% | CAKI-1 renal 103% | A498 renal 81.9% | MOLT-4 leukemia 93%

Nc1nc(=S)c2ncn(C3OC(CO)C(O)C3O)c2[nH]1 (configuration not stated)
102% (inactive) and 0.101% (active): UACC-62 melanoma; 10 µM
107% (inactive) and 9.43% (active): HCT-15 colon
104% (inactive) and 7.31% (active): LOX IMVI melanoma
113% (inactive) and -8.94% (active): CAKI-1 renal
inactive: HT29 colon 100% and 14.3% | SNB-75 CNS 101% and 27.5% | SNB-19 CNS 107% and 78.6% | PC-3 prostate 33.4% | SK-MEL-28 melanoma 115% and 50.8% | SK-MEL-2 melanoma 93% and 15.6% | UO-31 renal 95.4% and 19.8% | ACHN renal 112% and 17.2% | A498 renal 125% and 29.6% | CCRF-CEM leukemia 96.4% and 24.2% | MOLT-4 leukemia 100% and 13.4%
120% (inactive) and -8.09% (active): TK-10 renal; 10 µM

O=C1C=C(O)c2ccccc2C1=O.[Ag]
inactive: HCT-15 colon 88.2% | HT29 colon 81.9% | SNB-75 CNS 87.9% | SNB-19 CNS 102% | PC-3 prostate 78.7% | UACC-62 melanoma; 10 µM 108% | SK-MEL-28 melanoma 92.3% | SN12C renal 103% | UO-31 renal 82.9% | TK-10 renal; 10 µM 157% | ACHN renal 95.2% | CAKI-1 renal 94.4% | A498 renal 93.3% | CCRF-CEM leukemia 101% | MOLT-4 leukemia 105%

COC(=O)C1C(O)C(C)C(O)C(C)C=C(C)C2=C3C(=C(C)C(=O)c4c(O)c(c(C)c(OC(C)=O)c43)NC(=O)C(C)=C/C=C\C(C)C(O)C(C)C1O)OCO2 (configuration not stated)
inactive: HCT-15 colon 115% | HT29 colon 114% | SNB-75 CNS 90% | SNB-19 CNS 109% | UACC-62 melanoma; 10 µM 103% | LOX IMVI melanoma 102% | SK-MEL-28 melanoma 118% | SK-MEL-2 melanoma 26.5% | EKVX NSCLC 119% | UO-31 renal 89.3% | TK-10 renal; 10 µM 118% | ACHN renal 104% | CAKI-1 renal 133% | A498 renal 123% | CCRF-CEM leukemia 103% | MOLT-4 leukemia 153%

CO[C@H](C(=O)[C@@H](O)[C@@H](C)O)[C@@H]1Cc2cc3cc(OC4CC(OC5CC(O)C(O)C(C)O5)C(O)C(C)O4)c(C)c(O)c3c(O)c2C(=O)[C@H]1OC1CC(OC2CC(OC3CC(C)(O)C(O)C(C)O3)C(O)C(C)O2)C(O)C(C)O1 (some centres not stated)
inactive: SNB-19 CNS 13.3% | PC-3 prostate 10.5% | SN12C renal 24.8% | CAKI-1 renal 17.2%
active: HCT-15 colon 6.74% | HT29 colon 0.182% | SNB-75 CNS -56.9% | UACC-62 melanoma; 10 µM -58.6% | LOX IMVI melanoma 7.02% | SK-MEL-2 melanoma -43.9% | UO-31 renal -4.43% | TK-10 renal; 10 µM 9.9% | ACHN renal 3.72% | CCRF-CEM leukemia 3.86% | MOLT-4 leukemia 6.22%

CC[N+](CC)=c1ccc2nc3c(cc(N)c4ccccc43)oc-2c1
active: HCT-15 colon -54.6% | HT29 colon 5.58% | SNB-75 CNS -73.4% | SNB-19 CNS -64.3% | PC-3 prostate -48.8% | UACC-62 melanoma; 10 µM -79.9% | LOX IMVI melanoma -58.7% | SK-MEL-28 melanoma -61.8% | SK-MEL-2 melanoma -75.1% | UO-31 renal -56.7% | TK-10 renal; 10 µM -74.2% | ACHN renal -77.6% | CAKI-1 renal -79% | A498 renal -76.4% | MOLT-4 leukemia -44.4%
inactive: CCRF-CEM leukemia 19.8%

Oc1ccc(N=Nc2ccccn2)c(O)c1
inactive: HCT-15 colon 30.5% | HT29 colon 21.6% | SNB-75 CNS 54.6% | SNB-19 CNS 31.2% | PC-3 prostate 36.1% | SK-MEL-28 melanoma 31.7% | SK-MEL-2 melanoma 27.8% | TK-10 renal; 10 µM 36.1% | ACHN renal 13.8% | A498 renal 59.2%
active: UACC-62 melanoma; 10 µM -34.1% | LOX IMVI melanoma 8.85% | UO-31 renal 5.48% | CCRF-CEM leukemia 3.95% | MOLT-4 leukemia 4.34%

NNc1c2ccccc2nc2ccccc12
inactive: HCT-15 colon 35.1% | HT29 colon 34.5% | SNB-75 CNS 55% | SNB-19 CNS 56.9% | PC-3 prostate 50.7% | UACC-62 melanoma; 10 µM 45.2% | LOX IMVI melanoma 58.7% | SK-MEL-28 melanoma 76.7% | UO-31 renal 61.4% | TK-10 renal; 10 µM 45.4% | ACHN renal 46.7% | A498 renal 49.3% | CCRF-CEM leukemia 37.7% | MOLT-4 leukemia 29%

Cc1cc(NS(=O)(=O)c2ccc(N=Nc3cc(N=Nc4ccc(S(=O)(=O)Nc5cc(C)nc(C)n5)cc4)c4c(NC(=O)C(Cl)Cl)cccc4c3OC(=O)C(Cl)Cl)cc2)nc(C)n1 (tested in a mixture with another compound)
inactive: HCT-15 colon 88.8% and 84.2% | HT29 colon 118% | SNB-75 CNS 75.6% and 61.7% | SNB-19 CNS 97.4% and 95.7% | PC-3 prostate 97.4% and 106% | UACC-62 melanoma; 10 µM 99.8% and 95.8% | LOX IMVI melanoma 92.6% and 104% | SK-MEL-28 melanoma 111% | UO-31 renal 68.9% and 72.2% | TK-10 renal; 10 µM 148% and 150% | ACHN renal 89.5% and 94.4% | CAKI-1 renal 96.7% and 88.6% | A498 renal 116% and 101% | CCRF-CEM leukemia 95.3% and 99.6% | MOLT-4 leukemia 102% and 105%

Cc1nc(N=C(N)N)nc2ccc3ccccc3c12
inactive: HCT-15 colon 71.8% | ACHN renal 15.1% | CAKI-1 renal 75.2% | A498 renal 32.9%
active: HT29 colon 1.55% | SNB-75 CNS -10.3% | SNB-19 CNS -11.5% | PC-3 prostate -19.2% | UACC-62 melanoma; 10 µM -20.9% | LOX IMVI melanoma 2.45% | SK-MEL-28 melanoma -0.847% | SK-MEL-2 melanoma -19% | UO-31 renal 5.39% | TK-10 renal; 10 µM 3.86% | CCRF-CEM leukemia -25.9% | MOLT-4 leukemia -28.2%
